This is a sample that favours compounds with a hit; in the whole collection about 2.1% have one here.
TDP43 rescue – inhibitors of TDP-43 toxicity in yeast. Potency, µM (highest dose often 46.1 µM), usual class: activators. TDP-43 expressing yeast growth rescue, BacTiter-Glo, 24 h. actives 1.8% (n = 410,000); further: nearly all actives have a fitted effect of over 50% in size
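Cell-based yeast growth screen: TDP-43 expression induced in galactose, inoculum OD600=0.02 after raffinose pregrowth to mid-log. Read-out BacTiter-Glo luminescence at 24 hr, 30 deg C; inhibition of toxicity seen as signal increase.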
FUS suppressor – rescues growth of FUS-expressing yeast | S. cerevisiae FUS-expressing, growth rescue, OD600, 24 h | Potency, µM (titrated, usually from 76.6 µM), usual class: activators | actives 0.24% (n = 390,000); further: nearly all actives have a fitted effect of over 55% in size
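Quantitative HTS measuring growth restoration of FUS-toxic yeast. Galactose-induced cells (OD 0.005) were exposed 24hr at 30C to compounds at several concentrations, then absorbance at 600 nm was recorded.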
Abeta yeast res – restores growth of yeast expressing A-beta42 peptide; Potency, µM (highest dose often 46.1 µM), actives largely listed as activators; actives 0.063% (n = 410,000); AID 1347071; yeast expressing A-beta42, growth rescue, OD600, 48 h; response scale: 0% DMSO, 100% iron-clioquinol control; further: nearly all actives have a fitted effect of over 55% in size
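Yeast A-beta toxicity model in growth medium with pinned compounds, 48 h at 30 C; growth read as absorbance at 600 nm. Normalized to FeCl3/clioquinol equimolar mix (positive) and DMSO (negative).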
aSyn rescue – rescues yeast growth from alpha-synuclein toxicity | Yeast expressing alpha-synuclein, growth rescue, BacTiter-Glo, 24 h | Potency, µM (top dose mostly 46.1 µM), usual class: activators | actives 0.14% (n = 370,000); further: nearly all actives have a fitted effect of over 65% in size
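Screening used galactose-induced yeast with toxic alpha-synuclein levels, exposed to compound for 24 hr at 30 deg C. Cell growth, read with BacTiter-Glo luminescence, gave the measured signal.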
Each line names hits and unclear results; the compound was inactive in the other large screens. The call rests on the fitted dose curve; in most records, active means well fitted curve in the direction sought with a large enough effect; inconclusive means small, poorly fitted or top-dose-only effect, or another doubt; inactive means no such curve, though single readings can be large; an effect the other way counts as inactive or inconclusive.

Cc1ccc(NC(=O)C2CCN(C(=O)c3cnn(-c4ccccc4)c3-n3cccc3)CC2)cc1Cl	TDP43 rescue 35.5µM (no result: aSyn rescue)
O=C(c1ccccc1Cl)N1CCC(c2nc3ccccc3s2)CC1	TDP43 rescue 15.8µM (no result: aSyn rescue)
Cc1ccccc1-c1ccc2n1Cc1cnnn1-c1ccccc1-2	TDP43 rescue 12.6µM
O=C(NCc1ccc2c(c1)CCN2C(=O)c1ccccc1)Nc1cccc(C(F)(F)F)c1	none (no result: aSyn rescue)
CCC(C)NC(=O)CCC(=O)OC1O[C@H]2OC3(C)CC[C@H]4[C@H](C)CCC(C1C)C24OO3 (some centres not stated)	TDP43 rescue 35.5µM
S=P(c1ccccc1)(c1ccccc1)c1cnc2ccccn12	FUS suppressor 22.4µM (no result: TDP43 rescue, Abeta yeast res, aSyn rescue)
Cc1nc2cc([N+](=O)[O-])ccc2c(=O)n1-c1ccc(Br)cc1	none
C[C@]12CC[C@H](O)C[C@@H]1CC[C@@H]1[C@@H]2CC[C@]2(C)[C@@H](C(=O)O)C[C@@H]12	TDP43 rescue inconclusive
O=C1NCN(c2ccccc2)C12CCN(C(c1cc3ccccc3o1)c1nnnn1C1CCCCC1)CC2 (configuration not stated)	FUS suppressor 11.2µM
O=P(Nc1cccc(F)c1)(Oc1ccccc1F)Oc1ccccc1F	Abeta yeast res inconclusive, aSyn rescue 17.8µM
C=CCOC(Cn1ccnc1)c1ccc(Cl)cc1Cl (configuration not stated)	TDP43 rescue 11.2µM, aSyn rescue inconclusive
CCC(C)C1NC(=O)C(NC(=O)C(CC(C)C)N(C)C(=O)C2CCCN2C(=O)C(C)O)C(C)OC(=O)C(Cc2ccc(OC)cc2)N(C)C(=O)C2CCCN2C(=O)C(CC(C)C)NC(=O)[C@H](C)C(=O)[C@H](C(C)C)OC(=O)CC1O (some centres not stated)	none (no result: FUS suppressor)
Cc1ccc(Cn2nnnc2CN2CCC(n3nnc4cc(C)ccc43)CC2)cc1	TDP43 rescue 20µM
C#CCCC[C@@H]1OC(=O)CNC(=O)C([C@@H](C)CC)NC(=O)[C@@H]2CCCN2C(=O)C([C@@H](C)CC)OC(=O)[C@H](Cc2ccccc2)N(C)C(=O)[C@H](C(C)C)NC(=O)C1(C)C (some centres not stated)	FUS suppressor 7.94µM
COC(=O)C1=C(c2cccc3c2S(=O)(=O)c2ccccc2-3)C[C@@H]2CC[C@H]1N2C(=O)N1CCc2cc(OC)c(OC)cc2C1	TDP43 rescue inconclusive, FUS suppressor 20µM
COC(=O)C1=C(c2ccc(-c3ccccc3)c(F)c2)C[C@@H]2CC[C@H]1N2C(=O)NCCCOC(C)C	FUS suppressor inconclusive
CCOC(=O)c1c(-n2c(C)cc(C=C3C(=O)NC(=S)NC3=O)c2C)sc2c1CCCC2	TDP43 rescue 17.8µM
CCOc1ccc(N2CC(c3nc4ccccc4n3CCC3CCCCC3)CC2=O)cc1 (configuration not stated)	TDP43 rescue 25.1µM (no result: aSyn rescue)
C[C@@H]1CCCCO[C@H](CN(C)Cc2ccccc2)[C@@H](C)CN([C@H](C)CO)C(=O)c2cc(NC(=O)c3ccccc3)ccc2O1	TDP43 rescue inconclusive
Cc1sc2ncnc(N3CCC(C(=O)Nc4ccc(C#N)c(Cl)c4)CC3)c2c1C	none
C[C@@H]1CN([C@@H](C)CO)C(=O)CCCn2nncc2CO[C@@H]1CN(C)C(=O)Nc1ccc(N2CCCCC2)cc1	none
COc1cccc(N2C(=O)/C(=C/c3ccc(C)o3)C(=O)NC2=S)c1	TDP43 rescue inconclusive, FUS suppressor inconclusive
Cc1cc([C@@H]2CCCN2C)on1	none (no result: TDP43 rescue, FUS suppressor, Abeta yeast res)
CC(C)(C)n1nnnc1C(c1cc2ccccc2o1)N1CCC2(CC1)C(=O)NCN2c1ccccc1 (configuration not stated)	FUS suppressor inconclusive
Cc1nc2cc([N+](=O)[O-])ccc2c(=O)n1-c1ccccc1[N+](=O)[O-]	TDP43 rescue 15.8µM
O=C(Nc1nccs1)C(Cl)(Cl)Cl	none
COc1ccc(CCNC(=O)c2cnc3sc(N4CCCCCC4)nn3c2=O)cc1	TDP43 rescue inconclusive (no result: aSyn rescue)
Cc1csc2nc(COC(=O)c3ccccc3NC(=O)c3ccc(F)cc3)cc(=O)n12	TDP43 rescue inconclusive (no result: aSyn rescue)
O=C1NCCOC(=O)[C@@H](Cc2ccc(F)cc2)CC/C=C/C[C@H]1CC(=O)N(CCO)Cc1ccccc1	aSyn rescue inconclusive
CC1=CC2OC3CC4OC(=O)C=CC=CC(=O)OCCC(C)C(O)C(=O)OCC2(CC1O)C4(C)C31CO1 (configuration not stated)	TDP43 rescue 12.6µM, aSyn rescue inconclusive (no result: FUS suppressor)
C=C(C=O)CC1CC(O)[C@]2(C)OC3CC4OC5C[C@]6(C)O[C@]7(C)CCC8OC9C[C@]%10(C)OC%11C(C)=CC(=O)OC%11CC%10OC9C[C@@H](C)C8OC7CC6O[C@]5(C)CC5OC5C4OC3CC2O1 (some centres not stated)	TDP43 rescue 3.16µM
O=C1NCCOC(=O)[C@H](Cc2ccc(F)cc2)CC/C=C/C[C@@H]1CC(=O)N(CCO)Cc1ccccc1	FUS suppressor inconclusive
CCCCC[C@@H]1CCCCC[C@@H](O)C[C@@H](O)[C@H](O)/C=C/C(=O)O1	none
CC1CCC(C)(NS(=O)(=O)OCC(Cl)(Cl)Cl)CC1 (configuration not stated)	TDP43 rescue 17.8µM
CC1=CC2/C=C(\C)CCC(O)C(O)/C=C/C(=O)C23C(=O)NC(CC(C)C)C3C1C (configuration not stated)	none
O=C(Oc1ccc([N+](=O)[O-])cc1)N1CCN(/[N+]([O-])=N/Oc2ccc([N+](=O)[O-])cc2[N+](=O)[O-])CC1	none (no result: TDP43 rescue, FUS suppressor, Abeta yeast res)
O=C(Nc1ccc(Cl)cc1)Nc1nccs1	TDP43 rescue 20µM
Cc1c(C(=O)c2cccc3ccccc23)c2cccc3c2n1[C@H](CN1CCOCC1)CO3	TDP43 rescue 25.1µM
CC(C(=O)O)c1ccc(-c2ccccc2)c(F)c1 (configuration not stated)	TDP43 rescue 15.8µM
Cc1ccc(/C=C2\C(=O)NC(=S)N(c3ccc(F)cc3)C2=O)o1	TDP43 rescue 11.2µM
Cc1ccccc1C(=O)NNC(=S)NC(=O)COc1ccccc1	aSyn rescue 3.16µM
C/C1=C\[C@@H](C)C/C=C/[C@H]2[C@@H]3O[C@]3(C)[C@@H](C)[C@H]3[C@H](Cc4c[nH]c5ccccc45)NC(=O)[C@]32C(=O)/C=C/C(=O)[C@@H]1O	TDP43 rescue 11.2µM, FUS suppressor inconclusive
CCc1ccc(NC(=O)c2ccc(F)c(S(=O)(=O)N3CCC4(CC3)OCCO4)c2)cc1	TDP43 rescue inconclusive (no result: aSyn rescue)
COC1C(C)OC(OC2CC(C)(O)Cc3cc4c(c(O)c32)C(=O)c2c(O)cc3c(c2C4=O)OC2OC3(C)C(O)C(N(C)C)C2O)C(OC)C1(C)OC (configuration not stated)	TDP43 rescue 22.4µM, aSyn rescue inconclusive (no result: FUS suppressor)
O=C(O)COc1ccccc1	none
O=C(CI)c1ccc(Cl)cc1	none (no result: TDP43 rescue, FUS suppressor, Abeta yeast res)
C[C@H](CCC(=O)O)[C@H]1CC[C@H]2[C@@H]3CC[C@@H]4C[C@H](O)CC[C@]4(C)[C@H]3CC[C@]12C	aSyn rescue 5.01µM

High-throughput results: PubChem, National Center for Advancing Translational Sciences (NCATS)
